Source: the supplement of paper PMC13380429
Unmarked numbers belong to inactive results.

What follows are compounds tested on Vero E6 infected with SARS-CoV-2 (assay: inhibition of SARS-CoV-2 cytopathic effect; higher = more antiviral protection, active = above 15). Conditions: 1 nM; 48 h.
For `C#C[C@]1(O)CC[C@H]2[C@@H]3CCc4cc(OC5CCCC5)ccc4[C@H]3CC[C@@]21C` [quinestrol], the “inhibition of SARS-CoV-2 cytopathic effect” value (“inhibition” for short) was -2.85%.
In the case of `COc1ccccc1OC(=O)C(C)c1ccc(CC(C)C)cc1` (stereo not drawn) [metoxibutropate], the “inhibition” value is reported as -3.38%.
For `CC[C@]1(O)C[C@@H]2CN(CCc3c([nH]c4ccccc34)[C@@](C(=O)OC)(c3cc4c(cc3OC)N(C)[C@H]3[C@@](O)(C(N)=O)[C@H](O)[C@]5(CC)C=CCN6CC[C@]43[C@@H]65)C2)C1` [vindesine], the “inhibition” value was 0.4%.
With `CNC(=O)[C@H](Cc1c[nH]c2ccccc12)NC(=O)[C@@H](CC(=O)NO)CC(C)C` [ilomastat] the “inhibition” value was 3.69%.
In the case of `N#CC1(c2ccc(NC(=O)c3cccnc3NCc3ccncc3)cc2)CCCC1` [apatinib], the “inhibition” value is reported as 1.27%.
In the case of `CN1[C@@H]2CC[C@H]1C[C@@H](OC(=O)C(CO)c1ccccc1)C2` (stereo partly drawn), the “inhibition” value is reported as -2.22%.
In the case of `Cc1cccc(/C=N/Nc2cc(N3CCOCC3)n3nc(-c4ccncc4)cc3n2)c1`, the “inhibition” value is reported as 1.37%.
With `OC[C@H]1O[C@H](O[C@]2(CCl)O[C@H](CCl)[C@@H](O)[C@@H]2O)[C@H](O)[C@@H](O)[C@H]1Cl` [sucralose] the “inhibition” value was 0.95%.
For `O=C(/C=C/c1ccc(O)c(O)c1)O[C@H](Cc1ccc(O)c(O)c1)C(=O)O` [rosmarinic-acid], the “inhibition” value was 2.8%.
In the case of `Clc1cccc(C(c2ccc3[nH]cnc3c2)n2ccnc2)c1` (stereo not drawn) [liarozole], the “inhibition” value is reported as 0.27%.
`CN(C)CCCCSC(=N)N` was tested, and the “inhibition” value was -2.5%.
In the case of `COc1cc2c(Nc3ccc(Cl)c(Cl)c3F)ncnc2cc1OC[C@@H]1C[C@@H]2CN(C)C[C@@H]2C1`, the “inhibition” value is reported as -2.06%.
`CCCCCCCCCCCCCC(=O)OC(C)C` [isopropyl-myristate] was tested, and the “inhibition” value was 0.54%.
For `N#Cc1c(N)nc(SCc2ncc[nH]2)c(C#N)c1-c1ccc(O)cc1`, the “inhibition” value was -0.59%.
For `CN(C)C(=O)Oc1cccc([N+](C)(C)C)c1` [neostigmine], the “inhibition” value was 1.41%.
For `COC(=O)c1c(C)[nH]c(C)c1C(=O)c1ccccc1Cc1ccccc1`, the “inhibition” value was 1.06%.
For `NC(=O)c1ccc([N+](=O)[O-])cc1Cl` [aklomide], the “inhibition” value was -0.14%.
In the case of `O=C(Nc1cc(Cl)cc(Cl)c1O)c1c(O)c(Cl)cc(Cl)c1Cl` [oxyclozanide], the “inhibition” value is reported as -1.81%.
With `CCCNC(C)(C)COC(=O)c1ccccc1` [meprylcaine] the “inhibition” value was 2.21%.
`Cc1noc(NS(=O)(=O)c2ccc(N)cc2)c1C` [sulfafurazole] was tested, and the “inhibition” value was -0.27%.
In the case of `[O-][n+]1cccc(CO)c1` [mepiroxol], the “inhibition” value is reported as 0.82%.
In the case of `Cc1ccccc1N1CCN(CCc2nnc3n2CCCC3)CC1` [dapiprazole], the “inhibition” value is reported as -2.9%.
`Cn1c(=O)n(-c2ccc(C(C)(C)C#N)cc2)c2c3cc(-c4cnc5ccccc5c4)ccc3ncc21` was tested, and the “inhibition” value was 1.43%.
In the case of `C[N+](C)(C)CCCCCC[N+](C)(C)C` [hexamethonium], the “inhibition” value is reported as -0.33%.
For `COc1cc(O)c2c(c1)C(=O)c1cc(C)cc(O)c1C2=O` [rheochrysidin], the “inhibition” value was 1.91%.
With `CC(=O)c1ccc(NS(C)(=O)=O)c(Oc2ccc(F)cc2F)c1` the “inhibition” value was 4.46%.
`Cc1cc(-c2nc(C(=O)Nc3cn(C4CCOCC4)nc3C(N)=O)co2)ccn1` was tested, and the “inhibition” value was -2.34%.
With `CC(C)C[C@@H](C(=O)N[C@H](C(=O)OC1CCCC1)c1ccccc1)[C@H](O)C(=O)NO` [tosedostat] the “inhibition” value was 3.34%.
For `C[C@H](CCC(=O)O)[C@H]1CC[C@H]2[C@@H]3CC[C@@H]4C[C@H](O)CC[C@]4(C)[C@H]3C[C@H](O)[C@]12C` [deoxycholic-acid], the “inhibition” value was -0.18%.
`C[C@H](c1ccc2ccc(OC3CCC(C(F)(F)F)CC3)c(C(F)(F)F)c2c1)N1C2CCC1CC(C(=O)O)C2` (stereo partly drawn) [autotaxin-modulator-1] was tested, and the “inhibition” value was -1.22%.
For `c1ccc2c(CC3=NCCN3)cccc2c1` [naphazoline], the “inhibition” value was 1.08%.
With `COC(=O)c1ccc(O)cc1` [methylparaben] the “inhibition” value was -0.45%.
For `CC[C@H](c1ccc(O)cc1)[C@@H](CC)c1ccc(O)cc1` [hexestrol], the “inhibition” value was -3.59%.
With `Nc1nc(=O)[nH]cc1F` [flucytosine] the “inhibition” value was -1.58%.
For `FC(F)(F)c1ccc(CNc2ccc(Cc3c[nH]c4ncc(Cl)cc34)cn2)cn1` [pexidartinib], the “inhibition” value was 0.78%.
In the case of `CNC(=O)c1cc2c(cn1)[nH]c1ccccc12`, the “inhibition” value is reported as 1.51%.
In the case of `O=C(Nc1ccc([N+](=O)[O-])cc1Cl)c1cc(Cl)ccc1O` [niclosamide], the “inhibition” value is reported as -0.87%.
In the case of `CS(=O)(=O)c1cc(F)cc2c3c(n(Cc4ccc(Cl)cc4)c12)[C@@H](CC(=O)O)CC3` [laropiprant], the “inhibition” value is reported as 0.24%.
